Data published in paper PMC7862700, “An all-to-all approach to the identification of sequence-specific readers for epigenetic DNA modifications on cytosine”.

Columns and labels:
Assay in all cases: DAPPL (digital affinity profiling via proximity ligation, sequencing); 10 mM Tris-HCl pH 7.5, 50 mM NaCl, 1 mM DTT, 4% glycerol, room temperature, 30 min; GST-TFs on glutathione beads, 16-mer random dsDNA library, 0.1% formaldehyde crosslink after washing; high values mean tight binding
FLI1 = target: T1, FLI1 (Homo sapiens, UniProt Q01543 1-452); details: protein: recombinant; tags: N-terminal GST; dsDNA, one strand shown
T1 sequence: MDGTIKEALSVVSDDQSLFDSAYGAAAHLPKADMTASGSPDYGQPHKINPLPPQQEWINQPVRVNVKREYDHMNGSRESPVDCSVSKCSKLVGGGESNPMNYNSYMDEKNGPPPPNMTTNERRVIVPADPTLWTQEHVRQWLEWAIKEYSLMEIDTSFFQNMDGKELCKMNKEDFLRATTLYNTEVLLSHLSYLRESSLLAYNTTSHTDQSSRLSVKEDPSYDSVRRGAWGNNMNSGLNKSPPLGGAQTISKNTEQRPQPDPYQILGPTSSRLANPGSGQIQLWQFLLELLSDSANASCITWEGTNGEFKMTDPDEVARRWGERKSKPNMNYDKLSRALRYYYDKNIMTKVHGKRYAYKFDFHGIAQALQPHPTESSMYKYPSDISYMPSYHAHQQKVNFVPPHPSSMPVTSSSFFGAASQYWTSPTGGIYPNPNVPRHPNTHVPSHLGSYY
Procedure, shortened: (§1)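 The binding signal reported is, for every hexamer, its read frequency for a factor over its read frequency for the tag-only sample. Reads came from pools of yeast-expressed, GST-fused human transcription factors on glutathione beads, barcoded with DNA and mixed with that sample, which were incubated with 200 nmole of a random double-stranded 16-mer DNA library in Tris/NaCl/DTT/glycerol buffer at room temperature for 30 min. After washing, the pools were crosslinked with 0.1% formaldehyde, proximity-ligated with BsaI/T4 ligase for 1 h at 37 °C, PCR-amplified and sequenced on an Illumina NextSeq500.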

ELK1 = target: T2, ELK1 (Homo sapiens, UniProt P19419 1-428); details: protein: recombinant; tags: N-terminal GST; dsDNA, one strand shown
T2 sequence: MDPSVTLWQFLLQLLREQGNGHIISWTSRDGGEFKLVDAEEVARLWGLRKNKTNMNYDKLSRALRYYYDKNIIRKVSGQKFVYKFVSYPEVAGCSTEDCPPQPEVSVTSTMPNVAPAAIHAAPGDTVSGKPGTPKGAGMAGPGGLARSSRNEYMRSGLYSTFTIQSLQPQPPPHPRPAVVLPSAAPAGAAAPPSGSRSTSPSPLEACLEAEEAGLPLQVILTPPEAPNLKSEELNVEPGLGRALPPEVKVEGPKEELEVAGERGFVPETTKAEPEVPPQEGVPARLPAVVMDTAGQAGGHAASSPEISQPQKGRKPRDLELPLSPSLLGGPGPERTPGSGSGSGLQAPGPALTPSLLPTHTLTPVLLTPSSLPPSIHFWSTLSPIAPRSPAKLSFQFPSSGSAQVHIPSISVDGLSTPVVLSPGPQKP
Procedure, shortened: as §1

GABPA = target: T3, GABPA (Homo sapiens, UniProt Q06546 1-454); details: protein: recombinant; tags: N-terminal GST; dsDNA, one strand shown
T3 sequence: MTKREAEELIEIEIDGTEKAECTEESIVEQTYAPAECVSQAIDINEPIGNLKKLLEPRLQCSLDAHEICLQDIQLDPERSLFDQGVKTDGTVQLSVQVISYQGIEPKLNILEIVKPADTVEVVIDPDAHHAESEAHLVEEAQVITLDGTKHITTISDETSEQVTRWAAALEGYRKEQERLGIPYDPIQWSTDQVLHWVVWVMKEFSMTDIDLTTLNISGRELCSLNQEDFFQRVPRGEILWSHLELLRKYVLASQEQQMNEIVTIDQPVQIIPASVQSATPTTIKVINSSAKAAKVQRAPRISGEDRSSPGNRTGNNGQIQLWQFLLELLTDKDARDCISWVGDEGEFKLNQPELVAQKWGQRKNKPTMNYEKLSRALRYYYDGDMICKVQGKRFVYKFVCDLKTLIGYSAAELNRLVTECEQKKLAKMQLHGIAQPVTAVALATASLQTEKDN
Procedure, shortened: as §1

ERG = target: T4, ERG (Homo sapiens, UniProt P11308 1-479); details: protein: recombinant; tags: N-terminal GST; dsDNA, one strand shown
T4 sequence: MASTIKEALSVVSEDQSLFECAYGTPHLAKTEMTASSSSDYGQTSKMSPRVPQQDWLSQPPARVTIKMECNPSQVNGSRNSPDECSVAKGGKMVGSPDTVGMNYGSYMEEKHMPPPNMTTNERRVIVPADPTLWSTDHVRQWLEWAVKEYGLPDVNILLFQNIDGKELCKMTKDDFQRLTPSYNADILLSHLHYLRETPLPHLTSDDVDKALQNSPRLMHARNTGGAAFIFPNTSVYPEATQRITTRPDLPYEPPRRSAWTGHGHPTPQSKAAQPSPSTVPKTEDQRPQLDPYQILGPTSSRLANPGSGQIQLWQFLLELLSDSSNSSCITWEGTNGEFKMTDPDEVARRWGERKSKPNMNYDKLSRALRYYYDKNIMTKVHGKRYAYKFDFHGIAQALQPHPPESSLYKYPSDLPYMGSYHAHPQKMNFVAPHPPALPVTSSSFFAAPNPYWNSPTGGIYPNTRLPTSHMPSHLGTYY
Procedure, shortened: as §1

ELF1 = ELF1 (Homo sapiens, UniProt P32519 1-619); details: protein: recombinant; tags: N-terminal GST; dsDNA, one strand shown
Procedure, shortened: as §1

EHF = target: T5, EHF (Homo sapiens, UniProt Q9NZC4 1-300); details: protein: recombinant; tags: N-terminal GST; dsDNA, one strand shown
T5 sequence: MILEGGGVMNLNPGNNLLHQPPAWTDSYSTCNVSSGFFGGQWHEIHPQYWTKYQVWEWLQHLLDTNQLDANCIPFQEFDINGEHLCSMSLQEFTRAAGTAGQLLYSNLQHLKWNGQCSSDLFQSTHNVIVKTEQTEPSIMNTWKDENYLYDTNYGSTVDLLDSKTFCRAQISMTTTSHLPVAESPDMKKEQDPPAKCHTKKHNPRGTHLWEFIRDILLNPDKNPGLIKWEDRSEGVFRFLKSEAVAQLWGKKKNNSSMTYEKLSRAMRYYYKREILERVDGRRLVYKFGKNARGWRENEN
Procedure, shortened: as §1

SPI1 = SPI1 (Homo sapiens, UniProt P17947 1-270); details: protein: recombinant; tags: N-terminal GST; dsDNA, one strand shown
Procedure, shortened: as §1

SPIB = SPIB (Homo sapiens, UniProt Q01892 1-262); details: protein: recombinant; tags: N-terminal GST; dsDNA, one strand shown
Procedure, shortened: as §1

ELK3 = target: T6, ELK3 (Homo sapiens, UniProt P41970 1-407); details: protein: recombinant; tags: N-terminal GST; dsDNA, one strand shown
T6 sequence: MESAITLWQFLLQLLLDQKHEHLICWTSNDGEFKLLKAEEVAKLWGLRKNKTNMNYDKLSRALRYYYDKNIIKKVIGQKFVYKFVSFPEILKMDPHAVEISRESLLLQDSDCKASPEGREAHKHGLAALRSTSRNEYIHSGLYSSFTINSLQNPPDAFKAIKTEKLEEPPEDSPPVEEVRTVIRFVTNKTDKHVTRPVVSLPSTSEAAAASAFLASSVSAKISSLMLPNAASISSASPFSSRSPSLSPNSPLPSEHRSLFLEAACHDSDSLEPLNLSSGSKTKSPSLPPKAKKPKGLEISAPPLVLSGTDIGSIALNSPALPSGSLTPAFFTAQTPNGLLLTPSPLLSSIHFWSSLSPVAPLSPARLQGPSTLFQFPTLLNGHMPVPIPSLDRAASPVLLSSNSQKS
Procedure, shortened: as §1

FEV = target: T7, FEV (Homo sapiens, UniProt Q99581 1-238); details: protein: recombinant; tags: N-terminal GST; dsDNA, one strand shown
T7 sequence: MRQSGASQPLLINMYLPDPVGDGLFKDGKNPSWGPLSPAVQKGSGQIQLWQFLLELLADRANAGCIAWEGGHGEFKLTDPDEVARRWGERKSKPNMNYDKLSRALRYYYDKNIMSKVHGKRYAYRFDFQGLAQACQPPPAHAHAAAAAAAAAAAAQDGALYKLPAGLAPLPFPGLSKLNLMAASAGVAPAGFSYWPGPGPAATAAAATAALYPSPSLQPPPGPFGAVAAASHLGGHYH
Procedure, shortened: as §1

ETV5 = ETV5 (Homo sapiens, UniProt P41161 1-510); details: protein: recombinant; tags: N-terminal GST; dsDNA, one strand shown
Procedure, shortened: as §1

HSF1 = HSF1 (Homo sapiens, UniProt Q00613 1-529); details: protein: recombinant; tags: N-terminal GST; chain copies: 3; dsDNA, one strand shown
Procedure, shortened: as §1

ELF4 = ELF4 (Homo sapiens, UniProt Q99607 1-663); details: protein: recombinant; tags: N-terminal GST; dsDNA, one strand shown
Procedure, shortened: as §1

ELK4 = target: T8, ELK4 (Homo sapiens, UniProt P28324-2 1-405); details: protein: recombinant; tags: N-terminal GST; dsDNA, one strand shown
T8 sequence: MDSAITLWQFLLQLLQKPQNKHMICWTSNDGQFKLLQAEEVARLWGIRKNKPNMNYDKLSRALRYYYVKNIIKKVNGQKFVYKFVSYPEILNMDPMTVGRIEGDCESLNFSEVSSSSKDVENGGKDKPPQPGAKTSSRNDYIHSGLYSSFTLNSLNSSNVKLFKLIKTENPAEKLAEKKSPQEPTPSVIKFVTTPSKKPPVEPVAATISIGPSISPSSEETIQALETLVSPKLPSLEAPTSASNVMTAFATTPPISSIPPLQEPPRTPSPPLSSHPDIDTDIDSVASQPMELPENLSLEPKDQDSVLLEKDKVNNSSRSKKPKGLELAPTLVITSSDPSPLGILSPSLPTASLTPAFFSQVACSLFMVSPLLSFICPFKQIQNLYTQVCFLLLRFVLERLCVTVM
Procedure, shortened: as §1

ETV2 = target: T9, ETV2 (Homo sapiens, UniProt O00321 1-342); details: protein: recombinant; tags: N-terminal GST; dsDNA, one strand shown
T9 sequence: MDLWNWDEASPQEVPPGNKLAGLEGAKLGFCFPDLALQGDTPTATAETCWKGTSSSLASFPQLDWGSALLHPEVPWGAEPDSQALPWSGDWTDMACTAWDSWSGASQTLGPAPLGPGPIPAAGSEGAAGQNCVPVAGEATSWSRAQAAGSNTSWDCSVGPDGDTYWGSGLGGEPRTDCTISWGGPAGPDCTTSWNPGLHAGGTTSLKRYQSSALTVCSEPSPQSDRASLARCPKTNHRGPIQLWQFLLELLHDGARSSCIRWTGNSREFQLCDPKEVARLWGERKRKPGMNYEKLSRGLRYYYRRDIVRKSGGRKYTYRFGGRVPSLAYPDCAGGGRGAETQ
Procedure, shortened: as §1

ELF3 = target: T10, ELF3 (Homo sapiens, UniProt P78545 1-371); details: protein: recombinant; tags: N-terminal GST; dsDNA, one strand shown
T10 sequence: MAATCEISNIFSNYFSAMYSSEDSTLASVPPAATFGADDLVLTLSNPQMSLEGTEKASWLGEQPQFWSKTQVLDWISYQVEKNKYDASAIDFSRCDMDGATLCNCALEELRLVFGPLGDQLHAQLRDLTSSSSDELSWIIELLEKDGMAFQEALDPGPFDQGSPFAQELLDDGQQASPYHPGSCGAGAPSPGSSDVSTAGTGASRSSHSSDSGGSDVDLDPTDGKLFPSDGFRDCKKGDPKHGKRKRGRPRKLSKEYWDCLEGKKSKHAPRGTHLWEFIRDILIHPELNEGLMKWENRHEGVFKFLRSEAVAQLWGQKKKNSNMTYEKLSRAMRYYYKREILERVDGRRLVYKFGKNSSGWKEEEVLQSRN
Procedure, shortened: as §1

CRX = CRX (Homo sapiens, UniProt O43186 1-299); details: protein: recombinant; tags: N-terminal GST; dsDNA, one strand shown
Procedure, shortened: as §1

ETV1 = ETV1 (Homo sapiens, UniProt P50549 1-477); details: protein: recombinant; tags: N-terminal GST; dsDNA, one strand shown
Procedure, shortened: as §1

Sequence of CRX (O43186 whole entry): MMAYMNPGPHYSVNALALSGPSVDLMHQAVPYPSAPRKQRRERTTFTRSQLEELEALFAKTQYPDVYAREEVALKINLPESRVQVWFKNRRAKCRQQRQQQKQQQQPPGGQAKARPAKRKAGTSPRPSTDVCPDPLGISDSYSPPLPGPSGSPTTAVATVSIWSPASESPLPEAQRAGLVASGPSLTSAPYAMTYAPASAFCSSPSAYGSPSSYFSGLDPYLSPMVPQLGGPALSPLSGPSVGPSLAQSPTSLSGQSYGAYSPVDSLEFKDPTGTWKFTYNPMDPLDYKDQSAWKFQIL
Sequence of ETV5 (P41161 whole entry): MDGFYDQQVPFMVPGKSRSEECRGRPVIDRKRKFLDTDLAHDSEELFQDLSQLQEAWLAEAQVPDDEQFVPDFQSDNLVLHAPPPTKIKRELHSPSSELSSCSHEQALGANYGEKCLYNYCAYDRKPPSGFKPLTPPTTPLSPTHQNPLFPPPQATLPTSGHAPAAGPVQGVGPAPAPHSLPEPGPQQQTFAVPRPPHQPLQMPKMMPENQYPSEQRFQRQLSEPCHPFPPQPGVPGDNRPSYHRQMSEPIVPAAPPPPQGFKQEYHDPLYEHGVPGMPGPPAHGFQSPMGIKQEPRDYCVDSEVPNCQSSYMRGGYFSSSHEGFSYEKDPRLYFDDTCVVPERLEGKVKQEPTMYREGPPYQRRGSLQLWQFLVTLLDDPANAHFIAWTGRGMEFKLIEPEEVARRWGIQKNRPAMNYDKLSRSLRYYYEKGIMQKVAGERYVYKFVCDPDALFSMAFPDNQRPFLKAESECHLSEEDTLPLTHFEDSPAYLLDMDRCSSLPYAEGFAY
Sequence of ELF4 (Q99607 whole entry): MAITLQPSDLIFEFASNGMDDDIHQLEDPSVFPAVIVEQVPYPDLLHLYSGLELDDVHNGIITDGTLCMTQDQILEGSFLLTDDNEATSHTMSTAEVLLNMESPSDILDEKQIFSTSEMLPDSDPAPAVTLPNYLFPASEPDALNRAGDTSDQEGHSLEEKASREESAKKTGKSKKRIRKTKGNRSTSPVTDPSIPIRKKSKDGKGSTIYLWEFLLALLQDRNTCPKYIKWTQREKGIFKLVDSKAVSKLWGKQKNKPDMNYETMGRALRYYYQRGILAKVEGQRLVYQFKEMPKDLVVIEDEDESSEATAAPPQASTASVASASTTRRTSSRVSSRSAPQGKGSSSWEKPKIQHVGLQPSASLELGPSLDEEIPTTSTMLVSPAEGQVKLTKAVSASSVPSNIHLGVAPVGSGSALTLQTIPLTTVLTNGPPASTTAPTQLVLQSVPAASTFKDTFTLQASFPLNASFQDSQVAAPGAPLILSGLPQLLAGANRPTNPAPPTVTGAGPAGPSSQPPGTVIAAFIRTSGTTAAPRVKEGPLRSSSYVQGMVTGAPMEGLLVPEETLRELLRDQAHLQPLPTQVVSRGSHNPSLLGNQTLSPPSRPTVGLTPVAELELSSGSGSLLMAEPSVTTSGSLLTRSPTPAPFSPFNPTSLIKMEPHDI
Sequence of ETV1 (P50549 whole entry): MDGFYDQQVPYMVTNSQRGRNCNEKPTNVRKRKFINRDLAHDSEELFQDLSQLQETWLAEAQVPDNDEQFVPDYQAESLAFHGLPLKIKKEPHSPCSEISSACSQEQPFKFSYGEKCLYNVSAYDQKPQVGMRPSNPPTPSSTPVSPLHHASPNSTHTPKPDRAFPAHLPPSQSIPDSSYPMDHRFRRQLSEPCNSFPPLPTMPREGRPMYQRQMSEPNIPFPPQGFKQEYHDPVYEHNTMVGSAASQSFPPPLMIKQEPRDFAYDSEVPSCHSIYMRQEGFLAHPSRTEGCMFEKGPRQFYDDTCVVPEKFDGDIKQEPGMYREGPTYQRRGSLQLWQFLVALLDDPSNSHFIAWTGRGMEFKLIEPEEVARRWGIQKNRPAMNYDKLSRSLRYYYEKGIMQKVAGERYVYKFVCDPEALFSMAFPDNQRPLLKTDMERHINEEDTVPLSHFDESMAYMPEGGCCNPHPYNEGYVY
Sequence of ELF1 (P32519 whole entry): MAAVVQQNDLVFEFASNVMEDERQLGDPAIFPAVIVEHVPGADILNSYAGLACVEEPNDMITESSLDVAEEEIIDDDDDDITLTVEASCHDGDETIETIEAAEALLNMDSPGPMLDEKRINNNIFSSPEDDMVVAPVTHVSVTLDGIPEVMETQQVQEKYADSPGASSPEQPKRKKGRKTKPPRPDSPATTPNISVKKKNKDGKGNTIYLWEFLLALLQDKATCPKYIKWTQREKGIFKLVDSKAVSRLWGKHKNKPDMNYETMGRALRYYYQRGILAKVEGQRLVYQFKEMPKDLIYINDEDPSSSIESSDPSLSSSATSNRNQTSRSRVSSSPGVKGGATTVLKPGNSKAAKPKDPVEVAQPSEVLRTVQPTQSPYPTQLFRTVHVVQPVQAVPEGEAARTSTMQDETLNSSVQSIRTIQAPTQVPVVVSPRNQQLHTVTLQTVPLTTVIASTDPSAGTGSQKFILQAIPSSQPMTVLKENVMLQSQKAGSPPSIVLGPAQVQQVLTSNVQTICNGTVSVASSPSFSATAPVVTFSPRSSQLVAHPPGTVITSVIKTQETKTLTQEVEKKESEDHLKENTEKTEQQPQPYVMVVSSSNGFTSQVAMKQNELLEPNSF
Sequence of SPIB (Q01892 whole entry): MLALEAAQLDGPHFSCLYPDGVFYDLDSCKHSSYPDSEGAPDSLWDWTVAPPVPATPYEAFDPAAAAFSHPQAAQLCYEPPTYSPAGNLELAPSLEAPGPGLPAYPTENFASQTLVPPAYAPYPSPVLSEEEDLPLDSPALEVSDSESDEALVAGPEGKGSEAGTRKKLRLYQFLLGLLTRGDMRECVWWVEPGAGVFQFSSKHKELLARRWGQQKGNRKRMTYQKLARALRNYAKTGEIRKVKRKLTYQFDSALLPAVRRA
Sequence of HSF1 (Q00613 whole entry): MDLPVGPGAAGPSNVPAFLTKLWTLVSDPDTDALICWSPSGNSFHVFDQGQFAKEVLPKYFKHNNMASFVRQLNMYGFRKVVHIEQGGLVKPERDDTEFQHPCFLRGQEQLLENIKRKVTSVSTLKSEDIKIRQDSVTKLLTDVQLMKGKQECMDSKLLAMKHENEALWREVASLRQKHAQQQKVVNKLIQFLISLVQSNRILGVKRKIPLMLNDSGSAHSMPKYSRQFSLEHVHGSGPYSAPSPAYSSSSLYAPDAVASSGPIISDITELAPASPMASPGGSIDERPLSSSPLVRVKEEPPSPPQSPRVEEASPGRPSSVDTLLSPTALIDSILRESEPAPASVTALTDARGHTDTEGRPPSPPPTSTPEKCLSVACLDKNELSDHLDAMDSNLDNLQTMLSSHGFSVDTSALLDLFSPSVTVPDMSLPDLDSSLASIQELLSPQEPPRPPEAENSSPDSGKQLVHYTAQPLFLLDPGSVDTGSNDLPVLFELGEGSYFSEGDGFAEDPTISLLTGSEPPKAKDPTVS

ATAGCA
binding signal (FLI1): 1.17 fold enrichment (6-mer frequency, TF over GST control) | binding signal (ELK1): 1.14 fold enrichment (6-mer frequency, TF over GST control) | binding signal (GABPA): 1.19 fold enrichment (6-mer frequency, TF over GST control) | binding signal (ERG): 1.19 fold enrichment (6-mer frequency, TF over GST control) | binding signal (ELF1): 1.14 fold enrichment (6-mer frequency, TF over GST control) | binding signal (EHF): 1.13 fold enrichment (6-mer frequency, TF over GST control) | binding signal (SPI1): 1.11 fold enrichment (6-mer frequency, TF over GST control) | binding signal (SPIB): 1.18 fold enrichment (6-mer frequency, TF over GST control) | binding signal (ELK3): 1.15 fold enrichment (6-mer frequency, TF over GST control) | binding signal (FEV): 1.13 fold enrichment (6-mer frequency, TF over GST control) | binding signal (ETV5): 1.17 fold enrichment (6-mer frequency, TF over GST control) | binding signal (HSF1): 1.02 fold enrichment (6-mer frequency, TF over GST control) | binding signal (ELF4): 1.16 fold enrichment (6-mer frequency, TF over GST control) | binding signal (ELK4): 1.15 fold enrichment (6-mer frequency, TF over GST control) | binding signal (ETV2): 1.13 fold enrichment (6-mer frequency, TF over GST control) | binding signal (ELF3): 1.25 fold enrichment (6-mer frequency, TF over GST control) | binding signal (CRX): 1.07 fold enrichment (6-mer frequency, TF over GST control) | binding signal (ETV1): 1.1 fold enrichment (6-mer frequency, TF over GST control)
